# Calpain2 inh: inhibitors of pig calpain II | purified calpain II, fluorogenic peptide substrate, 30 min | inhibition, % at 16 µM | hit rate 0.37% among 220,000 | AID 1236;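 active = inhibition above about 50%, limit read from the data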
# L major viab: Leishmania major promastigote growth inhibition | hit rate 9% among 200,000 | AID 1063 | Leishmania major promastigotes, resazurin fluorescence viability | inhibition, % at 10 µM; in the data active = inhibition above about 50%;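 note: promastigotes grown with compound for 44 hours at 28 °C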
# ROMK mod: modulators of human ROMK potassium channel; P48048; Tet-inducible ROMK, thallium flux fluorescence; actives lie on both sides; B-score at 10 µM; hit rate 2% among 130,000;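 active = signal ratio slope over the read window, or its plate-corrected B-score, at least 3 SD from the plate mean, either direction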;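 note: B-score of the F/F0 ratio slope over 7 to 12 s after thallium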
# Target sequence (P48048 whole entry, looked up): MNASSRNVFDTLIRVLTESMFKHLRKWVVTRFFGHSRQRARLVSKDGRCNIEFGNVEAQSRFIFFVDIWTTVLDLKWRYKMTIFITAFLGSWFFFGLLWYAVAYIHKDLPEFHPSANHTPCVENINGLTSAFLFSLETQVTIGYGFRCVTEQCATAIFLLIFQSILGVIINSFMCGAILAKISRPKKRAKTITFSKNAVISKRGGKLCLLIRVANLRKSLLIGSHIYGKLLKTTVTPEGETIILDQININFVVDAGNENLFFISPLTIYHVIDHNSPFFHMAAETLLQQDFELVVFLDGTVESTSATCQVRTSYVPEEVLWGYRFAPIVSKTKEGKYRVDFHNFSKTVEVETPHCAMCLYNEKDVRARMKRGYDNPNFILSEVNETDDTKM
# KCC2 mod: KCC2 (human) Cl- transport modulation. Q9H2X9. KCC2 cells, thallium flux FluoZin-2 fluorescence. B-score of Tl+ flux slope (higher = more flux/activation; lower = inhibition) at 10 µM. hit rate 2.2% among 190,000. AID 1456;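 active = thallium flux slope and its plate-corrected score both differing from the plate sample mean at a set confidence after two filtering rounds, in either direction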;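 note: slope of fluorescence scaled to starting intensity during 10 to 20 s after thallium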
# WT yeast gro inh: growth inhibition of WT yeast, mitochondrial fusion screen | inhibition, % at 10 µM | hit rate 2.1% among 190,000 | mitochondrial fusion phenotypic screen, WT strain; in the data active = inhibition above about 58%; tested in S. cerevisiae
# Starred values were filed as active, the others as inactive; . = no result shown. Shown are actives, neighbours in structure and some others; about 12% of the full set was active somewhere.
SMILES,Calpain2 inh,L major viab,ROMK mod,KCC2 mod,WT yeast gro inh
O=C(/C=C/c1ccc(F)cc1)Nc1ccc2[nH]c(=O)[nH]c2c1,-26,.,.,-0.58,.
Cc1csc(NC(=O)C2COc3ccccc3O2)n1 (stereo not drawn),-29,4,0.041,.,-4
COC(=O)c1ccc2c(=O)n(Cc3ccco3)c(SCC(=O)Nc3cc(C)on3)nc2c1,5,4,0.0092,-0.49,3
Cc1ccsc1/C=N/NC(=O)CO,13,-1,-0.79,.,-2
CCCn1nc(NC(=O)C2CCCO2)c2cc3cccc(C)c3nc21 (stereo not drawn),5,.,.,-0.38,.
O=C(Nc1ncccn1)c1cc([N+](=O)[O-])cc([N+](=O)[O-])c1,-6,99*,-0.64,0.017,-11
COc1ccc(OCC(=O)Nc2sc3c(c2C(=O)NCC2CCCO2)CCC3)cc1 (stereo not drawn),-12,-4,.,.,4
CCOc1ccc(NS(=O)(=O)c2cc(NC(=O)CCS(=O)(=O)c3ccc(C)cc3)ccc2OC)cc1,-4,60*,-0.13,0.92,-3
O=C(c1cc2c(s1)CCCC2)N1CCN(Cc2ccc3c(c2)OCO3)CC1,5,94*,.,-1.9,38
CCCCc1ccc(NC(=S)NCCc2ccc(F)cc2)cc1,17,17,-0.6,-0.00035,68*
CC1(C)Oc2ccc(C(=O)N3CCc4ccccc43)cc2N(CC(=O)N2CCCC2)C1=O,-36,-2,3.8*,.,-2
C=CCn1c(NCc2ccccc2)nc2ccccc21,9,23,-1.4,-0.032,12
Cc1ccc(Cn2cc(/C=C/C(=O)O)c(-c3ccccc3)n2)cc1,-28,-5,.,-2.9,4
Cc1cccc(N2CCN(C(=O)C3CCN(S(=O)(=O)c4cccc5nsnc45)CC3)CC2C)c1 (stereo not drawn),-181,51*,.,0.067,14
COc1ccc(-c2cc(-c3ccc(OC)c(OC)c3)n[nH]2)c(O)c1,11,99*,0.058,0.031,55
COc1ccc(C(=O)Nc2ccccc2C(=O)N/N=C/c2ccncc2)cc1OC,-5,.,0.64,1.1,.
CC1(C)C/C(=N\O)C(C(O)c2cccc([N+](=O)[O-])c2)C(C)(C)N1 (stereo not drawn),-10,.,.,-0.13,.
CCCc1cc(NCC2CCCO2)n2c(nc3ccccc32)c1C#N (stereo not drawn),-493,78*,-0.44,-0.21,10
Cc1ccc2nsnc2c1NC(=O)c1cccnc1Cl,-13,-5,0.38,-0.39,-11
Cc1ccccc1NC1=C(Cl)C(=O)N(C2CCCCC2)C1=O,6,37,.,-0.24,69*
Oc1ccc(N=Nc2n[nH]c(-c3ccccc3)n2)cc1,36,12,0.93,-0.49,9
COc1cccc(CN2CCN(C(=S)NCc3ccc(Cl)cc3)CC2)c1,18,89*,-0.3,-1.2,67*
Cc1ccc(NC(=O)CCN2C(=O)c3cccc4cccc(c34)C2=O)cc1,-1,-2,0.39,0.24,-6
CCOC(=O)N1CCN(C(=S)NC)CC1,-26,-5,0.31,.,-4
O=C(N/N=C/c1ccc([N+](=O)[O-])o1)c1cc2c(ccc3ccccc32)o1,-90,99*,0.14,-0.075,46
SMILES,Calpain2 inh,L major viab,ROMK mod,KCC2 mod,WT yeast gro inh
CC[C@@H](C)C(NC(=O)OC(C)(C)C)c1cn([C@@H](Cc2cc3ccccc3[nH]2)C(=O)N2CCN(C(=O)OC(C)(C)C)CC2)nn1 (stereo partly drawn),-56,-1,.,-0.48,-1
CN(C)CCCn1c(-c2ccccc2)nc(=S)c2c1CCCC2,-24,4,.,0.75,-19
CCNc1nc(Sc2ccc(C)cc2)cc(C(F)(F)F)n1,27,-2,.,0.59,85*
CC(C)c1ccc(NC(=O)C(=O)C2C(=O)Nc3ccccc32)cc1 (stereo not drawn),-13,1,0.25,.,6
Cc1ccc(Nc2nc(NCCCN3CCOCC3)nc(N)c2[N+](=O)[O-])cc1,26,51*,-1.3,-0.34,10
Cc1cccc(-n2c(N)c(-c3nc4ccccc4n3C)c3nc4ccccc4nc32)c1,-58,50,.,0.16,51
Cc1ccc(C(c2c(C)nn(-c3ccccc3)c2N)c2c(C)nn(-c3ccccc3)c2N)cc1,20,95*,-0.54,0.23,16
O=C(Nc1ccc2c(c1)OCO2)c1ccc2nc[nH]c2c1,-19,4,-0.63,.,-2
CC(=O)c1sc(N/N=C\c2ccc(Br)cc2)nc1C,7,27,0.77,-0.48,60*
Cn1c(C(=O)N2CCN(Cc3ccc4c(c3)OCO4)CC2)cc2sccc21,8,70*,-0.81,.,-7
O=C(CSc1nnc(-c2ccco2)c(-c2ccco2)n1)Nc1ccccc1,-17,75*,-0.14,0.53,54
CCCc1[nH][nH]c(=O)c1C(c1ccc(Br)cc1)C(C#N)C#N (stereo not drawn),1,50*,.,0.71,-2
